Screening results (PubChem)
KB-V1 MDR tox = kills drug-selected multidrug resistant KB-V1 cells | KB-V1 MDR cells viability, CellTiter-Glo, 72 h | Potency, µM (top dose mostly 46.1 µM), hits mostly cytotoxic | 3.4% of 400,000 active | AID 1347076; note: nearly all actives have a fitted effect of over 60% in size
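Readout: CellTiter-Glo luminescence, 10 min after addition. Cells: KB-V1 MDR subline, 72 h at 37 degrees C with compound. Analysis: corrected, normalized data fitted to concentration-effect curves.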
KB-3-1 cytotox = KB-3-1 parental cell cytotoxicity. KB-3-1 viability, CellTiter-Glo ATP luminescence, 72 h. Potency, µM (top dose mostly 46.1 µM), usual class: cytotoxic. 1.4% of 400,000 active. AID 1347075; note: nearly all actives have a fitted effect of over 60% in size
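KB-3-1 parental drug-naive adenocarcinoma cells in DMEM/10% FBS, incubated 72 h at 37 C with pin-transferred compounds across a concentration series. Viability by CellTiter-Glo luminescence; concentration-response curves fitted after normalization.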
DT40 TDP1 no CPT = qHTS for Inhibitors of human tyrosyl-DNA phosphodiesterase 1 (TDP1): qHTS in cells in absence of CPT. DT40 Tdp1-/- hTDP1 cells, no CPT, ATP luminescence, 48 h. AID 686978, 2013. Potency, µM (series often up to 46.2 µM), without a hit: top-dose activity change, negative = growth inhibition, actives largely listed as inhibitors. 15% of 420,000 active; note: nearly all actives have a fitted effect of over 55% in size
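Chicken DT40 Tdp1-/- cells stably complemented with human TDP1 were seeded at 400 cells/well with DMSO in place of 20 nM camptothecin. After compound pinning, cells grew at least 48 hr at 37 °C; viability read by CellTiter-Glo luminescence.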
HT1080 IDH1KD tx = kills HT-1080 cells with IDH1 knockdown. Potency, µM (titrated, usually from 46.1 µM), inactives show at the highest dose activity, negative = toxicity, hits mostly cytotoxic. HT-1080 IDH1 knockdown viability, ATP luminescence, 48 h. 2% of 360,000 active;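 note: 0% = DMSO wells and -100% = cell-free medium wells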
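Assay cells: HT-1080 with IDH1 knockdown, 750 per well, RPMI/5% FBS. Exposure: 48 h at 37 °C following 2 h pre-incubation. Read: CellTiter-Glo luminescence; fitted concentration-response, curve class assigned.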
DT40 TDP1 CPT = DT40-hTDP1 cell growth loss with CPT. chicken DT40 Tdp1-/-;hTDP1 cells + 20 nM CPT, ATP luminescence, 48 h. Potency, µM (doses to about 46.2 µM), without a hit: top-dose activity change, negative = growth inhibition, actives largely listed as inhibitors. 12% of 420,000 active. AID 686979; note: nearly all actives have a fitted effect of over 55% in size
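Cell growth measured by CellTiter-Glo luminescence after a minimum 48 h, 37 C compound exposure with 20 nM CPT in Tdp1-knockout DT40 cells stably expressing hTDP1, seeded 400/well; qHTS titration format.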
HT1080NT lethal = kills 2HG-producing HT-1080-NT fibrosarcoma cells; HT-1080-NT fibrosarcoma viability, CellTiter-Glo ATP luminescence, 48 h; Potency, µM (doses to about 46.1 µM), for the others: at the highest dose activity, negative = less viability, hits mostly cytotoxic; 1.6% of 360,000 active; AID 686970;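 note: NT is the 2HG producing partner of a matched IDH1 knockdown line; 0% = DMSO-treated cells and -100% = media-only wells without cells; nearly all actives have a fitted effect of over 55% in size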
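Toxicity toward the 2HG-producing NT line was scored as %Activity, normalised to DMSO and no-cell wells, from CellTiter-Glo luminescence after 48 hours' treatment.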
Starred values were filed as active, the others as inactive; i = inactive; ? = inconclusive; . = no result shown. Only some compounds are listed: those with a hit (about 19% of all), similar ones and a draw of the others. Calls come from the whole dose curve; as a rule, active = well fitted curve in the direction sought with a large enough effect; inconclusive = small, poorly fitted or top-dose-only effect, or another doubt; inactive = no such curve, though single readings can be large; an effect the other way counts as inactive or inconclusive. Unless noted, % is set by controls: 0 for no effect and ±100 for the full control effect; potency is the fitted concentration of half-maximal effect.

SMILES	KB-V1 MDR tox	KB-3-1 cytotox	DT40 TDP1 no CPT	HT1080 IDH1KD tx	DT40 TDP1 CPT	HT1080NT lethal
COc1ccc(S(=O)(=O)N2CCOCC2)cc1NC(=O)c1cc(C)oc1C	i	i	2%	6%	-3%	9%
Oc1ccccc1-c1cc(-c2ccc3c(c2)OCCO3)n[nH]1	?	i	?	?	?	?
Cc1ccc(S(=O)(=O)N2C[C@@H]3[C@H]4CC[C@H](C4)[C@@H]3[C@@H](C)[C@@H]2c2cn(Cc3ccccc3)c3ccc(F)cc23)cc1	i	i	21µM*	2%	21µM*	0%
Cc1cc(C)cc(NC(=O)C2CCN(S(=O)(=O)c3c(C)noc3/C=C/c3ccco3)CC2)c1	.	.	15µM*	.	23µM*	.
COc1ccc(-c2nc(NC(=O)C3=NN(c4cccc(C)c4)C(=O)CC3)sc2C)cc1	i	i	?	2%	23µM*	6%
COc1cc(NC(=O)Cn2nnnc2-c2ccccc2F)cc(OC)c1OC	.	.	-21%	.	-13%	.
CCOc1ccc(CCNC(=O)CCCc2nnc3n(CCCOC)c(=O)c4sccc4n23)cc1	.	.	-33%	.	?	.
Cc1cccc(C)c1OCC(O)CN(Cc1ccccc1O)C1CCCCC1 (stereo unspecified)	?	?	10µM*	?	16µM*	9.2µM*
COc1cc2[nH]c(=O)n(Cc3ccc(C(=O)N4CCN(c5cc(Cl)ccc5C)CC4)cc3)c(=O)c2cc1OC	i	i	5.2µM*	.	2.3µM*	.
CN(C)c1ccc(/C=C/c2ccccn2)cc1	i	?	4.5µM*	.	1.4µM*	.
CC(Oc1ccccc1)C(=O)Nc1ccccc1C(=O)OCc1cc(=O)n2nc(C(C)C)sc2n1 (stereo unspecified)	.	.	21µM*	.	?	.
COc1ccccc1N(Cc1ccccc1)S(=O)(=O)c1cccc(C(=O)NC2CC(C)(C)NC(C)(C)C2)c1	i	?	18µM*	-24%	18µM*	-25%
CCc1cc(C(=O)Nc2cc(S(=O)(=O)N(C)C)ccc2C)sc1C	9.2µM*	i	13µM*	-13%	15µM*	-7%
O=C(O)c1ccc(NC(=O)c2cccc(N3C(=O)C4C5CCC(C5)C4C3=O)c2)cc1 (stereo unspecified)	?	i	-2%	24%	4%	25%
Cc1cc2c(cc1S(=O)(=O)N1CCN(c3cccc(C(F)(F)F)c3)CC1)OCC(=O)N2	i	i	?	-2%	18µM*	8%
CCN(CC)S(=O)(=O)c1cccc(NC(=O)/C=C/c2ccc([N+](=O)[O-])cc2)c1	i	i	?	2%	-2%	13%
COc1ccc(C(CCN2CCN(c3ccccc3)CC2)c2c(O)cc(OC)cc2OC)cc1 (stereo unspecified)	?	i	21µM*	-16%	16µM*	-4%
Cc1ccc(CNC(=O)c2c(-c3cccc(Br)c3)noc2C)o1	i	i	-13%	.	?	.
O=C(NCCOc1ccccc1)c1ccccc1Cl	?	i	2%	13%	7%	6%
CC(O)(c1cccnc1)c1nc(-c2cc(F)cc(F)c2)cs1 (stereo unspecified)	i	i	?	8%	?	13%
CCN(CC)S(=O)(=O)c1cc(NC(=O)c2ccc(Br)s2)ccc1C	?	?	16µM*	?	?	-16%
Cc1ccnn1CCC(=O)N1CCCC(Nc2ccc(C(C)C)cc2)C1 (stereo unspecified)	?	i	16µM*	-9%	21µM*	-1%
COc1ccc(Nc2nc(N)nc(CN3CCC(C)CC3)n2)cc1	i	i	-6%	-4%	1%	6%
Cc1nc2ccccc2n1CC(=O)NN	i	i	4%	-1%	-11%	-7%
CN1CCN(C(=O)CCN2C(=O)/C(=C/c3cccc(Br)c3)SC2=S)CC1	i	?	12µM*	?	?	15µM*
SMILES	KB-V1 MDR tox	KB-3-1 cytotox	DT40 TDP1 no CPT	HT1080 IDH1KD tx	DT40 TDP1 CPT	HT1080NT lethal
O=S(=O)(c1ccccc1)c1nc(-c2ccc(F)cc2)oc1NCC1CCCO1 (stereo unspecified)	3.7µM*	i	?	2%	6%	2%
O=C(NC1CCCCC1)C(c1ccc(F)cc1)N(Cc1cccs1)C(=O)CN1C(=O)c2ccccc2S1(=O)=O (stereo unspecified)	?	i	16µM*	0%	16µM*	4%
COc1ccc(NC(=O)c2cc3c(=O)n(Cc4ccco4)ccc3nc2C)c(OC)c1	.	.	?	.	-17%	.
Nc1ccn([C@@H]2O[C@H](CO)[C@@H](O)[C@@H]2O)c(=O)n1	i	i	0.16µM*	?	0.12µM*	-8%
CSc1ccc(CNC(=O)Cc2ccc(NC(=O)C3=C(C)OCCS3)cc2)cc1	?	5.8µM*	2.9µM*	16µM*	2.9µM*	?
O=C(c1ccc(NS(=O)(=O)c2ccccc2)cc1)N1CCN(Cc2ccc3c(c2)OCO3)CC1	i	i	?	-10%	?	-5%
CCOC(=O)Cc1csc(NC(=O)c2c(C)noc2C)n1	i	?	0%	0%	0%	-2%
CCOC(=O)N1CCN(c2ccc([N+](=O)[O-])cc2F)CC1C (stereo unspecified)	23µM*	i	?	-6%	?	0%
Cc1ccc(S(=O)(=O)N2CCCCC2CCNC(=O)C(=O)NCCc2ccco2)cc1 (stereo unspecified)	6.5µM*	5.2µM*	4.1µM*	18µM*	2.9µM*	10µM*
CC1CCCCN1C(=O)c1ccc(OC2CCN(S(=O)(=O)N(C)C)CC2)cc1 (stereo unspecified)	23µM*	i	10µM*	?	?	-17%
Cc1nn(Cc2ccc(Cl)cc2)c(C)c1NC(=O)CSc1n[nH]c(C)c1[N+](=O)[O-]	i	i	21µM*	7%	26µM*	0%
COc1ccc(-n2c(=O)c3sc4ccccc4c3n(Cc3ccccc3)c2=O)cc1	i	i	-26%	.	?	.
C=CCn1c(=O)/c(=C/c2cc(OC)c(OC)c(OC)c2)s/c1=C(/C#N)c1nc2ccccc2n1C	?	i	18µM*	-9%	23µM*	-4%
O=C(Nc1cccc(F)c1)c1cnc2sc(N3CCCC3)nn2c1=O	.	.	3.3µM*	.	2.3µM*	.
COc1cc2c(c(OC)c1OC)-c1ccc(NCc3ccccc3)c(=O)cc1C(NC(C)=O)CC2 (stereo unspecified)	i	1.2µM*	0.92µM*	2.3µM*	0.92µM*	3.7µM*
CC(C)Cc1ccc(-c2cc3nc(NCC4CC4)ccn3n2)cc1	i	i	?	?	21µM*	?
